Measurements from PubChem BioAssay AID463 (The Scripps Research Institute Molecular Screening Center, 2006).
Out of some 56,000 compounds screened, about 710 (1.3%) were called active.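 The calls were made as follows: active = inhibition above the mean inhibition of all tested compounds plus 3 SD (cut at about 28% in these data); inactive = the rest.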 This excerpt belongs to a sample that is enriched for actives.

Assay: Jurkat cell viability reduction – Jurkat E6.1, 60K MLSMR library, cytotoxicity control, primary screen (AID 463)
Settings: Jurkat E6.1 viability, ATP luminescence, 48 h; at 4 µM; stronger effect = higher value
With `COc1cccc(N2CCN(C(=O)C3CCCN(S(=O)(=O)c4cnc[nH]4)C3)CC2)c1` (centres undefined) the inhibition was 0.4% (inactive).
For `Cc1ccc(S(=O)(=O)NCc2csc(C)n2)c(C)c1`, the inhibition was -3.9% (inactive).
In the case of `Nc1nonc1-c1nc2ccccc2n1Cc1ccc(F)cc1`, the inhibition is reported as 20.3% (inactive).
With `Cc1ccccc1CN1CCN(C(=O)c2cccc(F)c2)CC1` the inhibition was -5% (inactive).
In the case of `CCOc1ccc(Nc2oc(Cc3ccccc3)nc2C#N)cc1`, the inhibition is reported as -0.9% (inactive).
In the case of `CCOC(=O)CNC(=O)CSc1nnnn1-c1cc(C)ccc1C`, the inhibition is reported as -1.2% (inactive).
For `Cc1ccc2nc(-c3ccc(SCC(=O)Nc4cc(C)on4)nc3)[nH]c2c1`, the inhibition was -5.8% (inactive).
For `CC(C)NS(=O)(=O)c1ccc(NC(=O)c2cccnc2)cc1`, the inhibition was 0.7% (inactive).
In the case of `Cn1c(CN2CCOCC2)nc2cc(NC(=O)c3ccc(Cl)cc3)ccc21`, the inhibition is reported as 86.9% (active).
For `CCOc1ccc(-c2nnc3ccc(SC)nn23)cc1`, the inhibition was 0.4% (inactive).
With `Nc1nnc(SCCN2C(=O)c3ccccc3S2(=O)=O)s1` the inhibition was -1% (inactive).
For `COc1ccc(C(=O)Nc2ccc3c(c2)OCO3)cc1OC`, the inhibition was 16.3% (inactive).
With `O=C(CSc1nc2c(cnn2-c2ccc(F)cc2)c(=O)[nH]1)N1CCCCCC1` the inhibition was 2.5% (inactive).
For `Cc1cccc(-n2c(O)c(C=Nc3ccccc3N)c(=O)[nH]c2=O)c1`, the inhibition was 46.2% (active).
In the case of `O=C(Nc1ccc2c(c1)OCCO2)c1ccncc1`, the inhibition is reported as 3.8% (inactive).
For `C=C(C)COc1ccc(-c2n[nH]c(C)c2-c2ccccc2OC)c(O)c1`, the inhibition was 5.8% (inactive).
With `Cc1cccc(NC(=O)COc2ccccc2C)n1` the inhibition was 8.1% (inactive).
For `Cc1cc(N(C)C)cc(C)[n+]1[O-]`, the inhibition was -7.1% (inactive).
In the case of `Cn1c(=O)cc(SCC(=O)N2CCCC2)c2cc(Cl)ccc21`, the inhibition is reported as 3.9% (inactive).
In the case of `COc1cc(N=Cc2c(O)[nH]c3ccccc23)cc(OC)c1OC`, the inhibition is reported as 63% (active).
With `O=C(Nc1nc(-c2ccc3c(c2)OCO3)cs1)c1ccncc1` the inhibition was 44% (active).
With `COc1ccc(OCC(=O)N2CCOCC2)cc1` the inhibition was -4.3% (inactive).
With `Cc1ccc(S(=O)(=O)N2CCCC2CO)cc1` (centres undefined) the inhibition was -3.1% (inactive).
In the case of `COc1ccc(-n2nnnc2SCC(=O)c2ccc(OC)c(OC)c2)cc1`, the inhibition is reported as 7.1% (inactive).
In the case of `COc1ccccc1-n1nnnc1S(=O)(=O)Cc1ccc(Cl)cc1`, the inhibition is reported as 53.4% (active).
For `CC1CN(c2cc(=O)n(-c3cccc(Br)c3)c(=O)[nH]2)CC(C)O1` (centres undefined), the inhibition was 1.2% (inactive).
For `Cc1cc(C)cc(N(CC(=O)Nc2c(C)n(C)n(-c3ccccc3)c2=O)S(C)(=O)=O)c1`, the inhibition was -5.2% (inactive).
In the case of `O=C(Nc1ccccc1C(F)(F)F)c1cc(-c2ccc(O)cc2)on1`, the inhibition is reported as 16.9% (inactive).
In the case of `CCOC(=O)Cc1csc(NC(=O)CN(C)S(=O)(=O)c2ccc3c(c2)CCC(=O)N3)n1`, the inhibition is reported as -0.9% (inactive).
With `Cc1cc(C)nc(NC(=O)Nc2ccccc2C(F)(F)F)n1` the inhibition was 45.2% (active).
For `CCOc1ccccc1C(=O)NCCCn1ccnc1`, the inhibition was 9.7% (inactive).
For `O=c1c2ccccc2nc(CSc2nnnn2-c2ccccc2)n1-c1ccccc1`, the inhibition was -1.7% (inactive).
For `O=C(COc1ccccc1Cl)Nn1cnnc1`, the inhibition was 4.2% (inactive).
With `CCC(c1nnnn1Cc1ccccc1)N(Cc1cc2cc(OC)ccc2[nH]c1=O)CC1CCCO1` (centres undefined) the inhibition was -4.6% (inactive).
In the case of `CC(=O)Nc1cccc(Oc2cc(C#N)c(C#N)cc2N2CCOCC2)c1`, the inhibition is reported as 1.2% (inactive).
In the case of `O=C(c1cccc(S(=O)(=O)N2CCOCC2)c1)N1CCOCC1`, the inhibition is reported as 0% (inactive).
For `CN1CCN(c2ccc(NC(=O)COc3ccc(Cl)cc3Cl)cc2)CC1`, the inhibition was -0.1% (inactive).
For `CN(C)CCCn1c(N)c(C#N)c2nc(C#N)c(C#N)nc21`, the inhibition was 1.9% (inactive).
In the case of `O=C(CC1N=C2c3ccccc3N=C(SCc3ccccc3Cl)N2C1=O)NCc1ccco1` (centres undefined), the inhibition is reported as 8% (inactive).
For `CC(C)OCCCNc1ncnc2c1[nH]c1ccc(F)cc12`, the inhibition was 87.6% (active).
With `COC(=O)C1C(=O)c2c([nH]c(C(=O)OCCSC)c2C)CC1C` (centres undefined) the inhibition was -3.9% (inactive).
For `Cc1oc(C)c(C(=O)NCCCC(=O)O)c1C(=O)NCCCC(=O)O`, the inhibition was -3.9% (inactive).
In the case of `Cc1nnc(N(Cc2ccco2)C(=O)c2ccno2)s1`, the inhibition is reported as -0.7% (inactive).
In the case of `NC(=O)c1ccsc1NC(=O)c1ccco1`, the inhibition is reported as -2.4% (inactive).
With `Cc1nc(CNS(=O)(=O)c2ccc(Oc3ccccc3)cc2)cs1` the inhibition was 35.6% (active).
With `CCOc1ccc(-c2nnc(-c3ccco3)o2)cc1` the inhibition was 8.6% (inactive).
For `O=S(=O)(NCC1CCCO1)c1ccc2ccccc2c1` (centres undefined), the inhibition was -0.5% (inactive).
With `CCn1nnc(NC(=O)c2cc(Cl)c(OC)c(Cl)c2)n1` the inhibition was -2% (inactive).
In the case of `CN(C)c1nc(N)nc(CSc2nnnn2-c2cccc3ccccc23)n1`, the inhibition is reported as 66.2% (active).
In the case of `CC1(C)CC(=O)C(C=NCCC2=CCCCC2)=C(O)C1`, the inhibition is reported as 2% (inactive).
For `O=C(CSc1nnc(-c2cccs2)n1-c1ccccc1)NCc1ccco1`, the inhibition was -1.7% (inactive).
In the case of `Cc1cccc(-n2c(N)c(C(=O)N3CCN(C)CC3)sc2=S)c1`, the inhibition is reported as 2.6% (inactive).
In the case of `COC(=O)c1ccc(OC(=O)c2nn(C)cc2Cl)c(OC)c1`, the inhibition is reported as 2.9% (inactive).
In the case of `COc1ccccc1CNC(=O)C1CCN(S(C)(=O)=O)CC1`, the inhibition is reported as -5.6% (inactive).
For `CCN(c1ccccc1)S(=O)(=O)c1ccc(N)cc1`, the inhibition was -3.3% (inactive).
With `CN(C)S(=O)(=O)c1cccc(C(=O)Nc2cccnc2)c1` the inhibition was -3% (inactive).
With `CCCc1[nH]nc2c1C(c1ccc(Br)s1)C(C#N)=C(N)O2` (centres undefined) the inhibition was 29.4% (active).
In the case of `CNC(=O)CSc1nnnn1-c1ccc(C)cc1C`, the inhibition is reported as -4.9% (inactive).
With `CC(Nc1nc(N2CCCC2)nc2ccccc12)c1ccccc1` (centres undefined) the inhibition was 4.2% (inactive).
For `O=C(O)CCSc1nnc(-c2ccccc2)n1-c1ccccc1`, the inhibition was -2.8% (inactive).
For `CCOC(=O)CSC1=C(C#N)C(c2ccco2)C(C(=O)OCc2ccccc2)=C(C)N1` (centres undefined), the inhibition was 7.5% (inactive).
In the case of `COc1ccc(C(c2nnnn2C2CCCCC2)N2CCN(c3ccccc3F)CC2)cc1` (centres undefined), the inhibition is reported as -5.7% (inactive).
In the case of `Nc1nonc1-c1nc2ccccc2n1CCC(=O)O`, the inhibition is reported as 1.7% (inactive).
For `COc1ccc(CCN2C(=O)c3[nH]nc(-c4ccccc4O)c3C2c2ccc(C)cc2)cc1OC` (centres undefined), the inhibition was 11.1% (inactive).
